# Measured values taken from PubChem BioAssay (Tox21).
# Inconclusive results are not listed. A number with no mark means an inactive call. Calls of active or inactive are those of the source. Calls follow the shape of the dose curve; as a rule, active = well fitted cell-killing curve with a large enough effect in the repeat runs; inconclusive = weak or mixed curves, or effect the other way; inactive = no such curve, though single readings can be large or run the other way.
# Assay: Caspase-3/7 induction in CHO-K1 cells by small molecules, qHTS cell viability counter screen (AID 1346979); also: nearly all actives have a fitted effect of over 35% in size
# Conditions: CellTiter-Fluor fluorescence, 17 h; series mostly up to 92.4 µM; activity change, negative = cytotoxicity: at the top concentration
# Procedure, shortened: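 CHO-K1 wt, 1,500 cells/well; 5hr pre-incubation 37C/5% CO2; compound pin transfer (DMSO); 16hr exposure; CellTiter-Fluor added, 1hr, fluorescence read.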
# % is scaled to controls: 0 for no effect and ±100 for the full control effect; potency is read from the fitted curve at half-maximal effect.
SMILES,"activity change, negative = cytotoxicity",Potency
NC1CCC(CC2CCC(N)CC2)CC1 (stereo not drawn),-7.42%,–
O=S(=O)(O)F,4.86%,–
CC[C@H](C)[C@H]1O[C@]2(C=C[C@@H]1C)C[C@@H]1C[C@@H](C/C=C(\C)[C@@H](O[C@H]3C[C@H](OC)[C@@H](O[C@H]4C[C@H](OC)[C@@H](NC)[C@H](C)O4)[C@H](C)O3)[C@@H](C)/C=C/C=C3\CO[C@@H]4[C@H](O)C(C)=C[C@@H](C(=O)O1)[C@]34O)O2,–,6.11 µM (active)
O=S1(=O)OCC2C(CO1)C1(Cl)C(Cl)=C(Cl)C2(Cl)C1(Cl)Cl (stereo not drawn),–,48.6 µM (active)
C#CCO,11.6%,–
C=CCOC(=O)c1ccccc1N,6.92%,–
CN/C(=N\[N+](=O)[O-])NCc1cnc(Cl)s1,-2.24%,–
CC(C)NCC(O)c1ccccc1Cl (stereo not drawn),6.3% [at 42.5 µM],–
O=C(O)[C@H](O)[C@@H](O)C(=O)O,7.43%,–
CC(C)[C@@H](Nc1ccc(C(F)(F)F)cc1Cl)C(=O)OC(C#N)c1cccc(Oc2ccccc2)c1 (stereo partly drawn),-4.06%,–
CCC1(CC)C(=O)N=C(O)NC1=O,3.22%,–
CC(=O)[O][Pb]([c]1ccccc1)([c]1ccccc1)[c]1ccccc1,–,0.386 µM (active)
CC(C)c1c(CN(C)C(C)Cc2ccccc2)n(C)n(-c2ccccc2)c1=O (stereo not drawn),-1.71% [at 42.5 µM],–
Cc1nn(-c2cc(NS(C)(=O)=O)c(Cl)cc2Cl)c(=O)n1C(F)F,-0.0495%,–
CCNS(=O)(=O)C(F)(F)C(F)(F)C(F)(F)C(F)(F)C(F)(F)C(F)(F)C(F)(F)C(F)(F)F,-0.267%,–
CCOP(=S)(OCC)Oc1cc(C)nc(N(CC)CC)n1,3.46%,–
CNN,-12.9%,–
O=P(Cl)(Cl)Cl,3.77%,–
